Results taken from PubChem BioAssay AID1508600 (Functional Genomics Laboratory (NCATS/FGL), 2020).
About 3,700 (7%) of roughly 53,000 sequences were called active.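 How the source made its calls: active means gene knockdowns whose robust z-score for IL-1 alpha signal is at least 2 or at most -2, so actives lie on both sides; inactive means the rest.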 The entries come from a sample that favours actives as a whole.

Test: Components of the Cytosolic LPS Sensing Pathway: Gene Identification via Genome-wide siRNA Screen;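 further: robust z of the log signal after scaling to non-targeting control siRNA wells of the plate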
Settings: RAW264.7 macrophages, IL-1a HTRF, actives lie on both sides, screened at 100 nM (by protocol), cells primed 5 h with Pam3CSK4 first
In short: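 Knockdown: 100 nM siRNA, 48h, RAW264.7. Stimulation: Pam3CSK4 5 h, then LipidA via TransIT-TKO 24 h. Output: supernatant IL-1a HTRF, negative-control-normalized, log robust z-score; viability by CellTiter-Glo.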

z-score, inactive:
GCUUUAAGUACUUUAACGCTT against Ncr1 1.04
CCGACUAAUGCUAAAUCCATT against Pcgf1 0.897
UGUACUGAUACAUACUUCCTT against Olfr1249 -0.487
UAACAGACCAGUAAAGGCCTT against Klra21 0.322
GGAAUUUCAUGGCAAGGGUTT against Fmc1 0.652
CCAAACAAUGUUGUUUAGGTT against Rilpl1 -0.965
CCAAUUAUGUGAGAAGUGATT against Snx24 0.463
GGUUCUACCUCAAGAUGUUTT against Srd5a2 0.0188
GCCAAAGUGUGUGUUGAAGTT against Gng11 -0.296
GCUGGAGGACUCAUGUUCATT against Dimt1 -0.0153
GGAGUUAAUUGCCCGCAACTT against Rab19 0.588
CCAAACUUAAGCCUAUUCUTT against Mme 1.32
GCUACCUCAACAUGGAUGCTT against Pcca 1.16
GGUAACAACUUUUAAGCCUTT against Prps2 -0.318
CCCGAGAUGAGGAACUUUUTT against Ndnf -0.359
GGAACCUCCUUAUUCAAUGTT against Rspry1 0.0592
GCUCGAAGAAAGGCCCUGATT against B430306N03Rik -0.509
GCAGCAGACACUCUGUACATT against Pcbp4 -0.0747
CGCAGUACCUAUUUGAGCGTT against Hs6st1 1.62
GGACCAAAGAUGCAUCAGUTT against Zfyve16 -0.788
GGUCCUAAAGCCUUUUCUATT against Mrpl10 0.199
GGCAGCUGCUGACUUGAUGTT against Gng2 0.133
GGCUGUUAGAGGAAGAGAUTT against Ube3b 1.64
CGGUCAAGGACAGGAAGUGTT against Eif4b 0.518
GGUCUUUGUGUCCACCUACTT against Gpr162 0.669
GUUUCUGGAGACGGUGGAGTT against Rpl10a 1.74
CCAUCCCAUUUAAUGGAUGTT against Olfr1257 1.09
CCACUGGACAGGAACAAAGTT against Rims1 -1.2
GGAGCAGGUAAACAUGUCUTT against Fpr-rs7 -0.218
GGGCGACAUCUUUAGCAAATT against Sh3bp4 -0.0472
CCGGGAAAUUCUGUUAGCCTT against Pla2g1b -1.95
GGCAUAUGCACUUUAUUUCTT against Cep97 -0.339
CGCAUGACCUUCCAGAUGCTT against Myoz1 0.49
AUGGUAUACUAUUAUGCUGTT against Mup20 1.62
GGGUGCACUGGCUAAUAUATT against H2-Ea 1.13
GGAAGCUAUAUAUCAAGAATT against Tcea1 0.69
GGAAAGCACAUCCUCUUUGTT against Gpx6 1.02
GGUAUCGACCACAGAUCAUTT against Plxnd1 1.77
GGAACAUCUUUCUUCUCCATT against Abhd4 -0.869
GCCAAUACACGUCUACUGATT against Gm1553 -0.0632
GGGUUCCUCAGAGACUGAGTT against Esrra 1.57
GCCUGUGGUGAUUCUCUUGTT against Tmem53 -0.093
GCCAGUCAUCUUUGUAGUCTT against Olfr411 -0.777
CCGUGGAGUAACAAGUAUGTT against Capzb -1.07
GGUUACUCCUUUUUCAAUGTT against Elf5 -0.636
GGACAAUGGUUCCUUGGAUTT against Cdc25c 0.981
GGUGAUUAGCAAUCAUCAGTT against Zfp942 -0.295
GCUUCACCUGACAAUGACUTT against Tsc22d3 1.2
GGUAUUCUUUGAAGAAAACTT against Tbc1d14 1.17
GGAUAUCAUCGUGUUUAUUTT against Vps45 0.612
CGAAGGACCAGGGAAUCUGTT against Tsg-5 -0.793
GGAUAAAUGGUACAUUCAGTT against Coa7 0.958
GGUUCCUAAGGAUGAACUUTT against Akr1c14 -0.186
GGCAGAGCCAGAAAAAUUGTT against Slc30a1 0.306
GGCGAGAGAGAUGAGUAAATT against Smim3 -1.63
GGAUUCUUUGGUCUAUUUCTT against Pudp -0.308
GGACAGAGCCUAGAAAACUTT against Mpdu1 -1.15
GCUUGAAUAUGAGAACGAATT against Deup1 -0.451
GGAAGAAAACAGCGAUUUGTT against Ppp1r15a -0.447
GGCUCACUCUCCAUUCUACTT against Asb6 -0.902
GGGUAGUUUUGACUUUGUUTT against Schip1 0.472
GGAAUUAUGAACAAAUUGCTT against H2-M9 0.702
GGAUGAUGUUCCCAUGCAATT against Cdca7l -0.45
GGACAAGUAUGAAUGUCUATT against Ptk2b 1.25
GGCGAUAGUGUCUAAGAAATT against Cfap298 -0.0112
GCCUGAAUUCCACUACUCGTT against Def8 0.551
GGAAGUAGGCAGCAUCAUCTT against Pcbp1 1.13
GCUAUGAAGAAAAAUCGGATT against Mettl21e 0.362
GGCUCAAGCUAUGAAGAGATT against Gstm4 -0.195
GGUCAGUUGAGAUGUUUUUTT against Pag1 0.346
GGCCAUUCAGAAGAUGCAGTT against Snapc2 -0.852
GGCCAACACUAACACAGACTT against Tmem268 -0.357
CGAGGAGAAUUUGUAAUGATT against Etfrf1 -0.554
GCUAUGUGUUGAUUUAAAGTT against Pdk1 0.422
GGUGCAUGAAGAGUUAAAATT against Jade1 1.5
GGGACUUGAGUAGCUGACUTT against Sgta -1.49
CCCUGAAACCUCGGUGUUUTT against Vmac 1.34
GCUUAGCUGUUAUGUUUUUTT against Atp6ap1 1.81
GCUGACCUAUUCUGAUCCATT against Chchd4 -0.223
CCUUUGUCCGGUCCAUUCCTT against Hk1 -0.654
GGCACUUCUUUCCAAGACGTT against Gbp7 -0.373
GAAAAGAGGAUUCCUUGCATT against Olfr1128 0.726
CUUAGUGCUCUGGGAGCAGTT against Ms4a5 0.487
GCAUAUGGCACCACAUUGUTT against Psg25 0.0646
GGUGAUGUAUUAUUAUCCATT against Defb12 0.277
CCCAGACUCAGUUUUAACUTT against Spsb4 -1.88
CGCUCUUUCAGCACAAGAATT against Zfp422 -1.57
GCCACAACAAACCUACGACTT against Xpc -1.32

z-score, active:
CGUGGUCUUCACGAUUGGATT against Pde4c 3.71
GGUCUUCUACUCCUUCUCATT against Slc6a19 -2.09
GGACUGUGCAGUUAUUGUCTT against Psma6 -2.17
GCAUUCAUUGAUCAAUUCUTT against Zbtb6 2
GCAAACUCAAGGCAUACAUTT against A930017M01Rik 4.27
GGCCAAAGUACUUUGUUCCTT against Pdpr 3.63
GGCACUCAGGAACUUCCUGTT against Eci3 -2.05
GGACAGAGCAUCACAGAAGTT against Tmem154 -2.33
GGAAGGACAACACUGCACCTT against Cd40 2.44
GUUUCUGGGUGAGCGCGAUTT against Fzd2 2.29
GGCUAGAAAACCUCUAUCUTT against Lrrc18 -2.11
GGGUUUUUGUCAAAUCUGUTT against Ttc5 -2.24
CAAACUGGGUCCCAAUGAATT against Ndufa4 2.7
GGAGUUCGUACCCUUAUCCTT against Rtel1 -2.2
CCUAUCUUCCUGAAUACAUTT against Aqp7 2.71
GCAUAGUUGGAACCGUAUUTT against Tdpoz3 2.25
CCCAGAGCAUUCCUAUUACTT against Klrg2 -2.84
CGUGCCACUUUUACCGUCCTT against Zdhhc8 -2.43
GGAAUAUGCCCAAGUUUUUTT against Ctnna1 2.86
GGAGUGAAGGUUCAGAUCCTT against Asic2 3.1
